# Assay results: ChEMBL document CHEMBL3988442, “University of Dundee, Small-Polar-MMV Screening Library” (2021)
# In all, about 69,000 compounds went through this assay and about 1,000 (1.4%) showed an effect of 50% or more. Shown is part of a subset that was picked to be rich in strong results.
# System: Leishmania donovani
# Experiment: Leishmania intramacrophage assay
# Format: functional, organism-based
# Parameters: scale not given: in the data most compounds retested in dose-response had high values
compound,measurement,setting,value
CN(C)CCNC(=O)c1sc2ccccc2c1C1CCC(CN)CC1.Cl (stereo not given),Percent Effect,"30.3 µM, […]",63.37%
Cl.NCC1CCC(c2c(C(=O)NCCO)sc3ccccc23)CC1 (stereo not given),Percent Effect,"30.3 µM, […]",15.08%
COCCNC(=O)c1sc2ccccc2c1C1CCC(CN)CC1.Cl (stereo not given),Percent Effect,"30.3 µM, […]",18.8%
COCc1cccc(NS(=O)(=O)c2cc(C(=O)O)cs2)c1,Percent Effect,"30 µM, 30.03 µM",36.6%
CCNc1ncc2c(n1)CN(c1ccc(OC(F)(F)F)cc1)C2=O,Percent Effect,"30.3 µM, […]",23.96%
CN1CCC(O)(CNCc2ccc(F)c(C(F)(F)F)c2)CC1,Percent Effect,"30.3 µM, […]",85.74%
OC1(CNCc2ccc(F)c(C(F)(F)F)c2)CCOC1 (stereo not given),Percent Effect,"30.3 µM, […]",25.18%
OC1(CNCc2ccc(F)c(C(F)(F)F)c2)CCSCC1,Percent Effect,"30.3 µM, […]",40.38%
CC(C)N1CCN(c2ccc3ccc(C(=O)NC4CCCC4)cn23)CC1.O=C(O)C(F)(F)F,Percent Effect,"30.3 µM, […]",37.85%
N#Cc1cc(F)c(NCCCOCC2CCOC2)c(F)c1 (stereo not given),Percent Effect,"30.3 µM, […]",29.08%
CCc1c(C)nc(C)nc1N1C[C@@H](CN(C)CCN(C)C)[C@@H](CO)C1,Percent Effect,"30.3 µM, […]",30.66%
CCc1c(C)nc(C)nc1N1C[C@@H](CN(CC)CCO)[C@@H](CO)C1,Percent Effect,"30.3 µM, […]",-0.6836%
CCc1c(C)nc(C)nc1N1C[C@@H](CN(C)C)[C@@H](CO)C1,Percent Effect,"30.3 µM, […]",54.47%
Cn1ccnc1CN1C[C@@H](CN2CCCC2)[C@@H](CO)C1,Percent Effect,"30.3 µM, […]",30.27%
CCN1CC[C@]2(CN(Cc3nccs3)C[C@H]2c2ccccc2)C1=O.O=C(O)C(F)(F)F,Percent Effect,"30.3 µM, […]",23.61%
COc1ccc(-c2n[nH]c(C)c2CC(=O)NCCN2CCOCC2)cc1,Percent Effect,"30.3 µM, […]",-10.63%
Cc1cc(CS(=O)(=O)C(C)C(=O)N(C)c2ccccc2)on1 (stereo not given),Percent Effect,"30.3 µM, […]",59.375%
Cc1noc(CS(=O)(=O)C(C)C(=O)N(C)c2ccccc2)n1 (stereo not given),Percent Effect,"30.3 µM, […]",12.83%
Cc1noc(C)c1CS(=O)(=O)C(C)C(=O)N(C)c1ccccc1 (stereo not given),Percent Effect,"30.3 µM, […]",39.61%
Cc1cc(C)n(CC2CN(Cc3cc(C)on3)CCO2)n1 (stereo not given),Percent Effect,30 µM,28.82%
O=C(CN1CCOCS1(=O)=O)NCc1ccccc1,Percent Effect,"30.3 µM, […]",-15.82%
COC1COC2(CCN(Cc3ccc4c(c3)OCO4)CC2)C1.O=C(O)C(F)(F)F (stereo not given),Percent Effect,"30.3 µM, […]",2.758%
CC(C)n1c(C2CCCN(CCS(C)(=O)=O)C2)nc2ccccc21 (stereo not given),Percent Effect,"30 µM, 30.03 µM",13.25%
CC(C)n1c(C2CCCN(CC(N)=O)C2)nc2ccccc21 (stereo not given),Percent Effect,"30.3 µM, […]",0.009374%
CC(C)OCCCN1CCCC(c2nc3ccccc3n2C(C)C)C1 (stereo not given),Percent Effect,"30 µM, 30.03 µM",51.41%
CC(C)c1noc(OCc2cccc(C#N)c2)n1,Percent Effect,"30.3 µM, […]",36.94%
CN1CCN(Cc2noc(-c3cc(-c4ccccc4F)n[nH]3)n2)CC1,Percent Effect,"30.3 µM, […]",-14.35%
c1cc2c(cc1-n1nc(C3CC3)nc1-c1csnn1)OCCO2,Percent Effect,"30.3 µM, […]",-0.4467%
CC(CNC(=O)c1c[nH]nn1)Oc1ccc(Cl)cc1 (stereo not given),Percent Effect,"30.3 µM, […]",-48.71%
c1ccc(C2CCCN(c3ncnc4c3CCNC4)CC2)cc1 (stereo not given),Percent Effect,"30.3 µM, […]",74.19%
c1ccc(C2CCN(c3ncnc4c3CCNC4)CC2)cc1,Percent Effect,"30.3 µM, […]",29.27%
c1cc(C2CCN(c3ncnc4c3CCNCC4)CC2)ccn1,Percent Effect,"30.3 µM, […]",3.191%
c1ccn2c(C3CCCN(c4ncnc5c4CCNC5)C3)nnc2c1 (stereo not given),Percent Effect,"30.3 µM, […]",-1.091%
c1ccc2c(c1)CN(c1ncnc3c1CCNC3)CCO2,Percent Effect,"30.3 µM, […]",24.34%
Clc1cccc(C2CCN(c3ncnc4c3CCNC4)C2)c1 (stereo not given),Percent Effect,"30.3 µM, […]",76.01%
N#Cc1cc(C(F)(F)F)ccc1NCC1CCS(=O)(=O)CC1,Percent Effect,"30.3 µM, […]",3.711%
O=C(c1cc[nH]n1)N1CCC(c2cc(Nc3ccccn3)n[nH]2)CC1,Percent Effect,"30.3 µM, […]",6.823%
Cc1ccc(NC2CCN(C(=O)c3cccc4[nH]ncc34)CC2)nn1,Percent Effect,"30.3 µM, […]",16.62%
Cc1ccccc1C(C)CC(=O)N1CC[C@H](O)C1 (stereo not given in full),Percent Effect,"30.3 µM, […]",50.74%
Cc1cc(CCC(=O)N2CC[C@H](O)C2)ccc1Br,Percent Effect,"30.3 µM, […]",-18.41%
COc1ccccc1C(C)CC(=O)N1CC[C@H](O)C1 (stereo not given in full),Percent Effect,"30.3 µM, […]",5.433%
COCCNc1ccccc1CNC(=O)NCc1cnc(C)s1,Percent Effect,"30.3 µM, […]",19.41%
c1cnn(CC2CCCN2Cc2nc(-c3ccoc3)no2)c1 (stereo not given),Percent Effect,"30 µM, 30.03 µM",-37.38%
Cn1nc(C(=O)NCc2ccccc2C(F)(F)F)c2c1CCS(=O)(=O)C2,Percent Effect,"30.3 µM, […]",36.38%
CCN1CC2(CCCCN2C(=O)c2ccsc2)CC1=O (stereo not given),Percent Effect,"30.3 µM, […]",22.42%
C=C1C(C)(C)[C@H]2CC[C@]1(C(=O)N1CCC(Cn3cc(CO)nn3)CC1)C2,Percent Effect,"30.3 µM, […]",-11.33%
Cc1nc(CN2CCC23CCN(Cc2ccco2)CC3)cs1,Percent Effect,"30.3 µM, […]",53.61%
Cc1nc(CN2CCC3(CCCN(Cc4ccoc4)C3)C2=O)cs1.O=C(O)C(F)(F)F.O=C(O)C(F)(F)F (stereo not given),Percent Effect,"30.3 µM, […]",15.73%
Cc1nc(CN2C(=O)CCC23CCN(Cc2ccco2)CC3)cs1,Percent Effect,"30.3 µM, […]",23.38%
Cc1nc(CN2CCC23CCN(Cc2ccoc2)CC3)cs1,Percent Effect,"30.3 µM, […]",63.43%
Cc1nc(CN2CCC3(C2)CN(Cc2ccco2)C3)cs1,Percent Effect,"30.3 µM, […]",58.57%
Cc1nc(CN2CCN(C(=O)CCc3ccco3)CC2)cs1,Percent Effect,30 µM,15.52%
Cc1nc(CN2CCC23CCN(C(=O)c2ccco2)CC3)cs1,Percent Effect,"30.3 µM, […]",26.24%
Cc1nc(CN2CCC3(C2)CN(C(=O)c2ccc[nH]2)C3)cs1,Percent Effect,"30.3 µM, […]",35.81%
Cc1nc(CN2C(=O)CCC23CCN(Cc2ccoc2)CC3)cs1.O=C(O)C(F)(F)F.O=C(O)C(F)(F)F,Percent Effect,"30.3 µM, […]",9.105%
